About 2,000 (36%) of roughly 5,500 compounds were called active. Another 18% or so got no clear call; they are omitted. Rule as the data show it: active = normalized growth mostly below about 0.91 (no sharp cut-off); inconclusive = no clear call, values can overlap the other calls; inactive = mostly above about 0.92. The list shows a part of the results.
Test: chemical genetic growth profiling, strain panel (AID 1159580);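 also: tested at 20 µM; growth read once vehicle control cultures reached saturation at 30 °C; 1 = growth at the plate median or of vehicle wells; lower values mean less growth of the strain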
Details: growth OD

Measured: normalized growth

COc1c(C)c2c(c(O)c1C/C=C(\C)CCC(=O)O)C(=O)OC2
active: S. cerevisiae deletion strains, locus YKL009W, strain mrt4, stronger effect = lower value 0.561 | S. cerevisiae deletion strains, locus YKL068W, stronger effect = lower value 0.72 | S. cerevisiae deletion strains, locus YKL085W, strain MDH1 (second series), stronger effect = lower value 0.279 | S. cerevisiae deletion strains, locus YKL085W, strain MDH1, stronger effect = lower value 0.279 | S. cerevisiae deletion strains, locus YKL160W, strain elf1, stronger effect = lower value 0.596 | S. cerevisiae deletion strains, locus YKR001C, strain vps1, stronger effect = lower value 0.493 | S. cerevisiae deletion strains, locus YKR026C, strain gcn3, stronger effect = lower value 0.648 | S. cerevisiae deletion strains, locus YKR091W, strain srl3, stronger effect = lower value 0.763 | S. cerevisiae deletion strains, locus YLL001W, strain dnm1, stronger effect = lower value 0.398 | S. cerevisiae deletion strains, locus YLL026W, stronger effect = lower value 0.533 | S. cerevisiae deletion strains, locus YLL041C, strain sdh2, stronger effect = lower value 0.822 | S. cerevisiae deletion strains, locus YLR027C, strain aat2, stronger effect = lower value 0.514 | S. cerevisiae deletion strains, locus YLR039C, strain RIC1, stronger effect = lower value 0.504 | S. cerevisiae deletion strains, locus YLR058C, strain SHM2, stronger effect = lower value 0.844 | S. cerevisiae deletion strains, locus YLR102C, strain apc9, stronger effect = lower value 0.813 | S. cerevisiae deletion strains, locus YLR113W, strain HOG1, stronger effect = lower value 0.189 | S. cerevisiae deletion strains, locus YLR221C, strain rsa3, stronger effect = lower value 0.376 | S. cerevisiae deletion strains, locus YLR258W, strain gsy2, stronger effect = lower value 0.532 | S. cerevisiae deletion strains, locus YLR262C, strain YPT6 (second series), stronger effect = lower value 0.415 | S. cerevisiae deletion strains, locus YLR262C, strain YPT6, stronger effect = lower value 0.467 | S. cerevisiae deletion strains, locus YLR268W, strain sec22, stronger effect = lower value 0.612 | S. cerevisiae deletion strains, locus YLR320W, strain mms22, stronger effect = lower value 0.443 | S. cerevisiae deletion strains, locus YLR330W, strain CHS5, stronger effect = lower value 0.878 | S. cerevisiae deletion strains, locus YLR342W, strain FKS1 (second series), stronger effect = lower value 0.669 | S. cerevisiae deletion strains, locus YLR342W, strain FKS1, stronger effect = lower value 0.442 | S. cerevisiae deletion strains, locus YLR357W, strain rsc2, stronger effect = lower value 0.779 | S. cerevisiae deletion strains, locus YLR370C, strain arc18, stronger effect = lower value 0.435 | S. cerevisiae deletion strains, locus YLR418C, strain cdc73, stronger effect = lower value 0.816 | S. cerevisiae deletion strains, locus YML032C, strain rad52, stronger effect = lower value 0.626 | S. cerevisiae deletion strains, locus YML120C, strain ndi1, stronger effect = lower value 0.406 | S. cerevisiae deletion strains, locus YML124C, strain tub3, stronger effect = lower value 0.737 | S. cerevisiae deletion strains, locus YMR058W, strain fet3, stronger effect = lower value 0.587 | S. cerevisiae deletion strains, locus YMR078C, strain ctf18, stronger effect = lower value 0.843 | S. cerevisiae deletion strains, locus YMR125W, strain sto1, stronger effect = lower value 0.635 | S. cerevisiae deletion strains, locus YMR129W, stronger effect = lower value 0.571 | S. cerevisiae deletion strains, locus YMR205C, strain PFK2, stronger effect = lower value 0.497 | S. cerevisiae deletion strains, locus YMR223W, strain ubp8, stronger effect = lower value 0.732 | S. cerevisiae deletion strains, locus YMR231W, strain pep5, stronger effect = lower value 0.358 | S. cerevisiae deletion strains, locus YMR263W, strain SAP30, stronger effect = lower value 0.765 | S. cerevisiae deletion strains, locus YNL067W, strain RPL9B, stronger effect = lower value 0.782 | S. cerevisiae deletion strains, locus YNL071W, strain lat1, stronger effect = lower value 0.531 | S. cerevisiae deletion strains, locus YNL153C, strain GIM3, stronger effect = lower value 0.811 | S. cerevisiae deletion strains, locus YNL183C, strain NPR1, stronger effect = lower value 0.0633 | S. cerevisiae deletion strains, locus YNL209W, strain ssb2, stronger effect = lower value 0.653 | S. cerevisiae deletion strains, locus YNL233W, strain BNI4, stronger effect = lower value 0.777 | S. cerevisiae deletion strains, locus YNL248C, strain rpa49, stronger effect = lower value 0.417 | S. cerevisiae deletion strains, locus YNL250W, strain rad50, stronger effect = lower value 0.39 | S. cerevisiae deletion strains, locus YNL271C, strain bni1, stronger effect = lower value 0.335 | S. cerevisiae deletion strains, locus YNL298W, strain CLA4, stronger effect = lower value 0.328 | S. cerevisiae deletion strains, locus YNL307C, strain MCK1, stronger effect = lower value 0.295 | S. cerevisiae deletion strains, locus YNL322C, strain KRE1 (second series), stronger effect = lower value 0.507 | S. cerevisiae deletion strains, locus YNL322C, strain KRE1, stronger effect = lower value 0.877 | S. cerevisiae deletion strains, locus YNR049C, strain mso1, stronger effect = lower value 0.607 | S. cerevisiae deletion strains, locus YNR052C, strain pop2, stronger effect = lower value 0.75 | S. cerevisiae deletion strains, locus YOL147C, strain pex11, stronger effect = lower value 0.675 | S. cerevisiae deletion strains, locus YOR001W, strain rrp6, stronger effect = lower value 0.582 | S. cerevisiae deletion strains, locus YOR069W, strain VPS5, stronger effect = lower value 0.911 | S. cerevisiae deletion strains, locus YOR070C, strain gyp1, stronger effect = lower value 0.583 | S. cerevisiae deletion strains, locus YOR080W, strain dia2, stronger effect = lower value 0.841 | S. cerevisiae deletion strains, locus YOR083W, strain WHI5, stronger effect = lower value 0.581 | S. cerevisiae deletion strains, locus YOR106W, strain vam3, stronger effect = lower value 0.442 | S. cerevisiae deletion strains, locus YOR144C, strain elg1, stronger effect = lower value 0.681 | S. cerevisiae deletion strains, locus YOR184W, strain ser1, stronger effect = lower value 0.345 | S. cerevisiae deletion strains, locus YOR231W, strain MKK1, stronger effect = lower value 0.171 | S. cerevisiae deletion strains, locus YOR265W, strain rbl2, stronger effect = lower value 0.691 | S. cerevisiae deletion strains, locus YOR270C, strain vph1, stronger effect = lower value 0.298 | S. cerevisiae deletion strains, locus YOR290C, strain snf2, stronger effect = lower value 0.359 | S. cerevisiae deletion strains, locus YOR316C, strain cot1, stronger effect = lower value 0.82 | S. cerevisiae deletion strains, locus YPL051W, strain arl3, stronger effect = lower value 0.552 | S. cerevisiae deletion strains, locus YPL055C, strain LGE1, stronger effect = lower value 0.589 | S. cerevisiae deletion strains, locus YPL078C, strain atp4, stronger effect = lower value 0.485 | S. cerevisiae deletion strains, locus YPL106C, strain sse1, stronger effect = lower value 0.661 | S. cerevisiae deletion strains, locus YPL240C, strain hsp82, stronger effect = lower value 0.568 | S. cerevisiae deletion strains, locus YPL256C, strain CLN2, stronger effect = lower value 0.18 | S. cerevisiae deletion strains, locus YPR119W, strain clb2, stronger effect = lower value 0.815 | S. cerevisiae deletion strains, locus YPR141C, strain kar3, stronger effect = lower value 0.575 | S. cerevisiae deletion strains, locus YPR163C, strain tif3, stronger effect = lower value 0.547 | S. cerevisiae deletion strains, locus YPR167C, strain met16, stronger effect = lower value 0.739 | S. cerevisiae deletion strains, strain wtn01, stronger effect = lower value 0.684 | S. cerevisiae strains, strain wild type, stronger effect = lower value 0.819
inactive: S. cerevisiae deletion strains, locus YKL190W, strain CNB1, stronger effect = lower value 0.921 | S. cerevisiae deletion strains, locus YLR371W, strain rom2, stronger effect = lower value 0.955 | S. cerevisiae deletion strains, locus YLR384C, strain iki3, stronger effect = lower value 0.983 | S. cerevisiae deletion strains, locus YML016C, strain PPZ1, stronger effect = lower value 0.992 | S. cerevisiae deletion strains, locus YMR307W, strain GAS1, stronger effect = lower value 0.8 | S. cerevisiae deletion strains, locus YNL128W, strain TEP1, stronger effect = lower value 0.868 | S. cerevisiae deletion strains, locus YOL006C, strain TOP1, stronger effect = lower value 0.934 | S. cerevisiae deletion strains, locus YOL012C, strain htz1 0.529 | S. cerevisiae deletion strains, locus YOR061W, strain CKA2, stronger effect = lower value 0.945 | S. cerevisiae deletion strains, locus YOR136W, strain idh2, stronger effect = lower value 0.922 | S. cerevisiae deletion strains, locus YPL241C, strain CIN2, stronger effect = lower value 0.967

From PubChem BioAssay AID1159580 (chemical genetic matrix, 2015)
